Laboratory results taken from PubChem BioAssay (NCATS).
Activity calls are given as the source filed them. Calls come from the whole dose curve.

Assay: qHTS drug screen for cell cycle checkpoint inhibitors in PARPi-resistant BRCA-mutant ovarian cancer cell lines. (AID 1963452)
Conditions: PEO1/OlaR viability, CellTiter-Glo luminescence, 96 h; for Z-AUC: stronger effect = lower value
Outline: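 PEO1, PEO4 and PEO1/OlaR ovarian cancer cells, 600 per well, exposed 96 h at 37C to a dilution series. Viability read by CellTiter-Glo luminescence, normalized to DMSO and empty wells; activity summarized as Z-AUC.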

[1] = measured here: PEO1 parental Z-AUC
Potency is the fitted concentration of half-maximal effect.

O=C(NC[C@H](O)CN1CCc2ccccc2C1)c1ccnc(NC2CCC2)c1
Z-AUC: -0.571 (inactive)
Z-AUC [1]: -0.416
Z-AUC (measured here: PEO4 Z-AUC): -0.212

O=C(NCCCNc1nc(Nc2cccc(CN3CCOCC3)c2)ncc1C1CC1)C1CCC1
Z-AUC: -0.249 (inactive)
Z-AUC [1]: -0.12
Z-AUC (measured here: PEO4 Z-AUC): -0.429

C=CC(=O)Nc1ccc2ncnc(Nc3cccc(Br)c3)c2c1
Z-AUC: -0.896 (inactive)
Z-AUC [1]: -1.05
Z-AUC (measured here: PEO4 Z-AUC): -0.968

COc1cc(N2CCC(N3CCN(C)CC3)CC2)ccc1Nc1ncc(Cl)c(Nc2ccccc2P(C)(C)=O)n1
Potency: 549 nM (active)
Z-AUC [1]: -1.53
Z-AUC (measured here: PEO4 Z-AUC): -1.55

COc1cc(S(C)(=O)=O)ccc1Nc1nc2ccc(-c3ccc(NC(=O)[C@H](C)c4ccc(F)cc4)cc3)cn2n1
Z-AUC: 0.76 (inactive)
Z-AUC [1]: 0.0908
Z-AUC (measured here: PEO4 Z-AUC): 0.043

CC(C)(C)Sc1c(CC(C)(C)C(=O)O)n(Cc2ccc(Cl)cc2)c2ccc(OCc3ccc4ccccc4n3)cc12
Z-AUC: 1.37 (inactive)
Z-AUC [1]: 0.865
Z-AUC (measured here: PEO4 Z-AUC): 0.962

CC(C)S(=O)(=O)c1ccc2nccc(Nc3ccc4scnc4c3)c2c1
Z-AUC: -0.9 (inactive)
Z-AUC [1]: -0.597
Z-AUC (measured here: PEO4 Z-AUC): -0.874

Cn1cc(-c2ccc(S(=O)(=O)n3ccc(/C=C/C(=O)Nc4ccccc4N)c3)cc2)cn1
Z-AUC: 0.896 (inactive)
Z-AUC [1]: 1.17
Z-AUC (measured here: PEO4 Z-AUC): 0.999

CS(=O)(=O)c1ccc(Oc2cc(F)cc(C#N)c2)c2c1[C@H](O)C(F)(F)C2
Z-AUC: 1.42 (inactive)
Z-AUC [1]: 1.01
Z-AUC (measured here: PEO4 Z-AUC): 0.7

Cc1ccc(NC(=O)c2ccc(CN3CCNCC3)cc2)cc1Nc1nccc(-c2cccnc2)n1
Z-AUC: 0.805 (inactive)
Z-AUC [1]: 0.225
Z-AUC (measured here: PEO4 Z-AUC): 0.453

Cn1cc(-c2ccc3c(c2)CCN3C(=O)Cc2cccc(C(F)(F)F)c2)c2c(N)ncnc21
Z-AUC: -1.17 (inactive)
Z-AUC [1]: -0.267
Z-AUC (measured here: PEO4 Z-AUC): -1.2
